Assay outcomes: PubChem, several laboratories
In the library only some 12% were active in any assay of this set; here they are far more common.
CHOP inh: inhibitors of CHOP promoter induction, primary screen, cell-based, unfolded protein response, luciferase reporter | CHO-K1 CHOP-promoter luciferase, tunicamycin-induced, 15-18 h | AID 2732, 2010 | inhibition, % at 10 µM | 3.8% of 220,000 active;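 active = compounds that reduced the stress-induced luciferase reporter signal by more than about 70% of percent inhibition, limit read from the data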
WT yeast gro inh: growth inhibition of WT strain, primary screen, mitochondrial fusion inhibitor project, WT and mutant strains, chemical genetic. mitochondrial fusion phenotypic screen. inhibition, % at 10 µM. 2.1% of 190,000 active. AID 1362, 2008; in the data active = inhibition above about 58%; tested in S. cerevisiae
L major viab: Leishmania major promastigote growth inhibition, primary screen. Leishmania major promastigotes, resazurin fluorescence viability. inhibition, % at 10 µM. 9% of 200,000 active; in the data active = inhibition above about 50%;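 also: promastigotes grown with compound for 44 hours at 28 °C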
Arbovirus inh: antivirals against arbovirus infection, primary screen, cell-based, full library, 10K replicate subset. arbovirus infection cell-based antiviral screen. AID 1251, 2008. 0.37% of 200,000 active. inhibition, % at 10 µM; in the data active = inhibition above about 30%
L major 1uM: Leishmania major promastigote growth inhibition, confirmation, 1 µM repeat of primary hits. shares compounds with L major viab. L. major promastigote growth, resazurin fluorescence, 48 h. inhibition, % at 1 µM. 13% of 1,100 active. AID 1258, 2008;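 active = inhibition above about 50% in both repeat tests, limit read from the data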
Of the large screens only hits and unclear results are named; the others gave an inactive call (follow-up assays come after a bar, where shown).

O=C(O)c1ccc(C(=O)C(=O)c2ccccc2)cc1	none (no result: WT yeast gro inh, L major viab, Arbovirus inh)
COc1cc2c(cc1OC)C(C)=NCC2	none
CC(C)(C)c1ccc(-c2ncccc2O)cc1	L major viab 100 | L major 1uM 83
Clc1ccc(C(c2ccccc2)N2CCN(c3ccccn3)CC2)cc1 (centres undefined)	none (no result: WT yeast gro inh, L major viab, Arbovirus inh)
CCCOc1nc(SCCC)nc2c1cnn2-c1ccccc1	none (no result: WT yeast gro inh, L major viab, Arbovirus inh)
CCc1ccc(C2c3[nH]c4ccccc4c3CCN2C(=O)CN2CCN(CC)CC2)cc1 (centres undefined)	L major viab 75 | L major 1uM inactive
COc1cc2c(cc1OC)C(c1ccc(-c3ccccc3Cl)o1)=NCC2	L major viab 68 | L major 1uM inactive
Cc1ccccc1Cn1nnc(C(=O)Nc2cccc(C)c2C)c1N	L major viab 95 | L major 1uM inactive
CCOC(=O)CN(C(=O)c1ccccc1)c1ccccc1C	none
Cc1ccc2sc(=O)[nH]c2c1	none (no result: WT yeast gro inh, L major viab, Arbovirus inh)
Cc1cccc(NC(=O)c2cccnc2)c1	none
CCN1C(=O)C(CC(=O)Nc2ccc(Br)cc2)N(CCCc2ccccc2)C1=S (centres undefined)	CHOP inh 89, L major viab 92 | L major 1uM inactive
Cc1ccc(NC(=O)CCn2nc([N+](=O)[O-])cc2C)nc1	none
COc1ccc(NS(=O)(=O)c2cc(NC(=O)c3nc4nc(C)cc(C)n4n3)ccc2C)cc1	L major viab 72 | L major 1uM inactive
Cc1ccc(-c2ccccc2)n1-c1ccc(C(=O)O)cc1	none
COc1ccc([C@@H]2Sc3cc(OC)ccc3N(CCN(C(C)C)C(C)C)C(=O)[C@H]2OC(C)=O)cc1	L major viab 74 | L major 1uM inactive
Cc1ccc(N(CC(=O)NCCSc2ccccn2)S(C)(=O)=O)cc1	none
Cc1ccc(-c2cc(C(=O)N3CCN(c4ncccn4)CC3)c3ccccc3n2)cc1	none
COc1ccc(/C=C/C(=O)NCCN2CCOCC2)cc1OC	none
CN(C)c1cc(N/N=C/c2ccc(Cl)cc2)nc(N(C)C)n1	L major viab 78 | L major 1uM 74
Cn1cc(S(=O)(=O)NCc2ccc(Cl)cc2)c(=O)n(C)c1=O	none (no result: WT yeast gro inh, L major viab, Arbovirus inh)
N#C/C(=C\Nc1ccccc1O)c1nc2ccccc2o1	WT yeast gro inh 63, L major viab 79 | L major 1uM inactive
O=Cc1cn(-c2ccccc2)nc1-c1ccc2c(c1)OCCO2	L major viab 96 | L major 1uM inactive
S=c1[nH]ccn1-c1cccc(Cl)c1	L major viab 59 | L major 1uM inactive
Cc1cc(C(=O)Nc2sc3c(c2C#N)CCC3)no1	none (no result: CHOP inh)
O=C(NC1CCCCC1)c1ccc(Cn2cc(Cl)cn2)cc1	none
Cc1cc(C)cc(N=Cc2ccc([N+](=O)[O-])s2)c1	L major viab 100 | L major 1uM inactive
O=C1NCC(c2ccccc2)C1C(=O)N/N=C\c1ccc(-c2ccc(Cl)c(Cl)c2)o1 (centres undefined)	L major viab 59 | L major 1uM inactive
N#C/C(=C\c1ccncc1)c1nc2ccccc2o1	none (no result: WT yeast gro inh, L major viab, Arbovirus inh)
Nc1ccccc1Oc1c(F)c(F)c(Oc2ccccc2N)c(F)c1F	none
C=CCn1c(O)c(N=NC(=O)OCC)c2ccccc21	none
CC1=C(OC(=O)C(C)(C)C)C(C)(C)C(c2ccccc2)OC1=O (centres undefined)	L major viab 55 | L major 1uM inactive
CC(C)Cc1cc(C(=O)NCCCN2CCOCC2)no1	none
OCCSc1nc(-c2ccccc2)nc2c1CCC2	L major viab 52 | L major 1uM inactive
CCCC1COC(Cn2cncn2)(c2ccc(C)cc2)O1 (centres undefined)	L major viab 55 | L major 1uM inactive
Nc1nnc(-c2cn(-c3ccccc3)nc2-c2ccccc2)o1	L major viab 55 | L major 1uM inactive
CCCCSc1nnc([C@H](CC(C)C)NC(=O)OC(C)(C)C)o1	L major viab 76 | L major 1uM inactive
Nc1n[nH]c(-c2ccccc2[N+](=O)[O-])n1	L major viab 60 | L major 1uM inactive
CCCNCC1C(Oc2ccc(Cl)cc2)C(=O)N1c1ccccc1C (centres undefined)	L major viab 91 | L major 1uM inactive
